# Reference: PubChem BioAssay AID1578 (Sanford-Burnham Center for Chemical Genomics, 2009)
# Out of some 290,000 compounds screened, about 3,000 (1%) were called active. This is one part of a sample in which actives are shown more often than they occur. Rule as the data show it: active = inhibition mostly above about 36% (no sharp cut-off); inactive = mostly below about 34%.
# Assay: inhibition of NOD1-driven NF-kB reporter – cell-based, luminescence, uHTS, primary screen (AID 1578);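 also: HEK-293T reporter cells stimulated with the NOD1 agonist gamma-tri-DAP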
# Settings: NOD1-driven NF-kB luciferase reporter cells, at 4 µM, hits give high values
row,SMILES,inhibition
1,Nc1nc(-c2ccccc2)c(N=Nc2cccnc2)s1,69.6% (active)
2,Cc1onc(-c2c(F)cccc2Cl)c1C(=O)NC1=NCCS1,-2% (inactive)
3,CC(C)c1nc(NCCO)c(C#N)c2c1CCCC2,81% (active)
4,Cc1cccc(N2C(=O)c3cccc4c(N)ccc(c34)C2=O)c1,26.2% (active)
5,O=C(c1ccco1)N(Cc1ccco1)Cc1cc2ccccc2[nH]c1=O,5.8% (inactive)
6,OCCSc1nc(N2CCOCC2)nc(N2CCOCC2)n1,-22.8% (inactive)
7,Cc1ccc(NS(=O)(=O)c2cc3c4c(cccc4c2)C(=O)NC3=O)cc1,18.1% (inactive)
8,CCC1=Nc2cc(C(=O)NCC3CCCO3)ccc2Sc2ccc(Br)cc21 (stereo not drawn),51.7% (active)
9,O=C(c1ccc(Br)cc1)N(c1ccccn1)C1CCCCC1,-12.8% (inactive)
10,O=C1CCCCC(=O)N(c2ccccc2)c2ccccc21,7.2% (inactive)
11,CN(C)c1ccc(C2CC(=O)C=C(Nc3ccccc3N)C2)cc1 (stereo not drawn),-11.3% (inactive)
12,O=[N+]([O-])c1cc(Cc2ccccc2)cc(C=Nc2ccc(N3CCOCC3)cc2)c1O,34% (inactive)
13,COc1ccc(Cn2c(C)c(C)c(C#N)c2NC(=O)Nc2ccc(F)cc2)cc1,-50% (inactive)
14,Nc1ccc2c3c(cccc13)C(=O)N(c1ccccc1)C2=O,-19.1% (inactive)
15,COc1cc(CNCc2ccc(OC)cc2OC)cc(OC)c1,79.5% (active)
16,Cc1c(Cl)cccc1NC(=O)Nc1c(C)n(C)n(-c2ccccc2)c1=O,-22.5% (inactive)
17,Cc1cc(=O)oc2c(C)c(OCC(=O)N3CC[C@@]4(O)CCCC[C@H]4C3)ccc12,-30.1% (inactive)
18,COc1cc(C2NC(=O)NC(C)=C2C(C)=O)cc(OC)c1OC (stereo not drawn),54.9% (active)
19,Cc1csc(SCCn2c(N3CCOCC3)nc3c2c(=O)[nH]c(=O)n3C)n1,-13.7% (inactive)
20,c1ccc(Oc2cnc3ccccc3n2)cc1,13.1% (inactive)

row,SMILES,inhibition
1,COc1ccccc1N1CCN(/N=C/c2cc(Br)ccc2F)CC1,-42.6% (inactive)
2,CN(CCc1ccccn1)C1CCCN(S(=O)(=O)c2ccccc2)C1 (stereo not drawn),-25.2% (inactive)
3,COc1ccc(N(C(=O)c2ccco2)C(C(=O)NC2CCCC2)c2cccs2)cc1OC (stereo not drawn),2.7% (inactive)
4,O=C(CSC1=NC(=O)C(Cc2ccccc2)C(=O)N1)NC1CCCCC1 (stereo not drawn),-8.3% (inactive)
5,C/C(=N\N=C(/N)SC1CC(=O)N(c2ccc(Br)cc2)C1=O)c1cccs1 (stereo not drawn),87.7% (active)
6,COc1ccc(N(Cc2ccccc2)N=O)cc1,-31.8% (inactive)
7,COc1cc(C(=O)N/N=C/c2ccc3c(c2)c2ccccc2n3C)ccc1O,32.9% (inactive)
8,c1ccc(-c2nnsc2-c2ccccc2)cc1,6.7% (inactive)
9,CN(C)Cc1ccc(F)cc1Sc1cc(Cl)ccc1Cl,63.7% (active)
10,Cc1nc(-c2nc(-c3c(C(=O)NN)noc3C)cs2)cs1,-35.9% (inactive)
11,CC(C1CC1)N(Cc1ccccc1)C(=O)NC(=O)c1ccc(F)cc1 (stereo not drawn),-23.2% (inactive)
12,CCOC(=O)c1ccc(N2C(=O)C(C)=C(C)C2=O)cc1,-37.3% (inactive)
13,Cc1cccc(N2CCN(C(=O)c3cc(S(=O)(=O)N4CCOCC4)cn3C)CC2C)c1 (stereo not drawn),-17.7% (inactive)
14,COc1ccc(NC(=O)c2nnn(CC(=O)Nc3ccc4c(c3)OCO4)c2N)c(OC)c1,-46.4% (inactive)
15,C=CCc1cccc(/C=N/NC(=O)C(C)Nc2ccc(C)cc2)c1O (stereo not drawn),30.7% (inactive)
16,O=C(Oc1ccc2ccc(=O)oc2c1)c1ccc([N+](=O)[O-])cc1,-9.4% (inactive)
17,S=C(NC1CCCC1)NC1CCCC1,2.9% (inactive)
18,CC1CCN(C(=O)COc2cccc3c2CCN(Cc2ccccc2)C3=O)CC1,-16% (inactive)
19,Cc1nn(C)c(Cl)c1NC(=O)OCc1ccc(Cl)cc1Cl,68.3% (active)
20,Cc1ccccc1OCCCC(=O)Nc1nncs1,51.4% (active)

row,SMILES,inhibition
1,Cc1cc(-c2ccc(C)c(S(=O)(=O)N3CCN(c4ccccn4)CC3)c2)on1,-13% (inactive)
2,COC(=O)N/N=C(\C)c1ccc2ccccc2c1OC(F)F,-30% (inactive)
3,CCOCCOC(=O)c1[nH]c2c(c1C)C(=O)CC(c1cc(OC)c(OC)c(OC)c1)C2 (stereo not drawn),4.2% (inactive)
4,Clc1ccc(-c2nnc(C3CC3)o2)cc1,-15.4% (inactive)
5,O=[N+]([O-])c1ccc(/C=[N+](\[O-])[C@@H]2CCCC[C@@H]2/[N+]([O-])=C/c2ccc([N+](=O)[O-])o2)o1,-2% (inactive)
6,COc1ccc(S(=O)(=O)NC(Cc2ccccc2)C(=O)O)cc1 (stereo not drawn),-1.3% (inactive)
7,CCOc1ccccc1NC(=S)N(CCCN1CCOCC1)Cc1cn(C)c2ccccc12,-4.6% (inactive)
8,COc1cc(/C=N/NS(=O)(=O)c2ccc(C)cc2)ccc1OCc1ccc(C(=O)O)cc1,18.4% (inactive)
9,CC1(C)CC(=O)C2=C(C1)OC(N)=C(C#N)[C@@]21C(=O)N(CC(N)=O)c2ccccc21,-14.4% (inactive)
10,COc1ccc(OCCC(=O)OCC(=O)NC(=O)NC(C)C)cc1,-3.2% (inactive)
11,CN1CCN(c2ccc(-c3ccnn3C(=O)Nc3cccc(C(F)(F)F)c3)cc2)CC1,19.1% (inactive)
12,COc1cccc(-c2nc(-c3ccccc3)no2)c1,-49.3% (inactive)
13,Cc1cccc(NC(=O)NCC2CCN(c3ccc(S(=O)(=O)N4CCOCC4)cc3)CC2)c1,-10.9% (inactive)
14,CCc1nnc(NC(=O)c2nn(-c3ccccc3)nc2C)s1,-6.6% (inactive)
15,CCOc1ccc(Cl)cc1CNCCCSc1ncccn1,5.6% (inactive)
16,COC(=O)c1ccc(CSc2cc(C)c3ccccc3n2)o1,-55.1% (inactive)
17,Cc1ccc2nc(/C(C#N)=C\c3ccc([N+](=O)[O-])o3)[nH]c2c1,0.5% (inactive)
18,CC(=O)N1CCc2cc(S(=O)(=O)Nc3cccc(C(F)(F)F)c3)ccc21,30.6% (inactive)
